Hit rate of the full screen: of about 370,000 compounds, about 4,800 (1.3%) were called active. Shown is part of a subset that was picked to be rich in actives. Values without a mark were called inactive.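 Rule for the calls: active = inhibition above about 21% made by adding two undisclosed values (limit read from the data); inactive = the rest.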
The compounds below were run against Protein arginine N-methyltransferase 1 (Homo sapiens) (UniProt Q99873) (assay: PRMT1 methyltransferase inhibitors, primary screen, biochemical, fluorescence polarization (AID 652257)). Settings: recombinant PRMT1, activity-based probe fluorescence polarization; at 2.79 µM; stronger effect = higher value.
Protein arginine N-methyltransferase 1 (Homo sapiens), sequence (Q99873 whole entry, looked up): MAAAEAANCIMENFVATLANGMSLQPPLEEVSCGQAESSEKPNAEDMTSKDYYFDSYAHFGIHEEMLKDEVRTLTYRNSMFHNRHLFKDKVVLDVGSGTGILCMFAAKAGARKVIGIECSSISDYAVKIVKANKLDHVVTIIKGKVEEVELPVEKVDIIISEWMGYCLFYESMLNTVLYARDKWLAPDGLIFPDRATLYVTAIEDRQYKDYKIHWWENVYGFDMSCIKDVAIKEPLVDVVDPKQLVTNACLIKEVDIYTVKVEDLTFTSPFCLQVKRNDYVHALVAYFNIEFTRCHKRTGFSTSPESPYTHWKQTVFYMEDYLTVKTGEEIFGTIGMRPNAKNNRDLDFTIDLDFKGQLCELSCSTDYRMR
In the case of `CC1CCN(C(=S)c2cccc(O)c2)CC1`, the inhibition is reported as 3%. `CCOC(=O)C(Sc1ncc(C#N)c(N)n1)C(C)C` (stereo not given) was tested, and the inhibition was 33.5% (active). For `COCCNC(=S)Nc1cc(S(=O)(=O)N2CCOCC2)ccc1N1CCCCC1`, the inhibition was 29.6% (active). `O=[N+]([O-])c1ccc(NC(=S)N2CCN(c3ccccn3)CC2)cc1` was tested, and the inhibition was -0.91%. Compound `Cc1ccc(Cn2cc(CN3[C@@H](CC(C)C)COc4ccc(Cl)cc4S3(=O)=O)nn2)cc1` has an inhibition of -3.14%. `O=C(CSc1nc2ccccc2s1)NN=Cc1ccc(O)cc1O` gave an inhibition of -0.64%. `O=c1/c(=C/c2ccc(CNS(=O)(=O)c3ccccc3)o2)sc2n1CCN=2` was tested, and the inhibition was 42.5% (active). In the case of `COc1ccc(CN2C(=O)CC(Cc3ccc(C)cc3)C2=O)cc1OC` (stereo not given), the inhibition is reported as 2.37%. With `CCN(CC)C(=O)c1sc2nc(-c3ccccc3)ccc2c1N` the inhibition was 23.1% (active). In the case of `OCCn1c(-c2ccccc2)csc1=Nc1ccccc1`, the inhibition is reported as 63.9% (active). For `O=C(CN1CCN(c2ccccc2O)CC1)NC(=O)NCc1ccccc1`, the inhibition was -0.8%. `O=C(Cn1nc(C(=O)O)c2ccccc2c1=O)Nc1ccc(F)cc1` showed an inhibition of 2.28%. In the case of `CN(C)CC(=O)N[C@@H]1C[C@@H]2O[C@H](CO)CC[C@@H]2O[C@@H]1CCc1ccc(C#Cc2ccccc2)cc1`, the inhibition is reported as -0.26%. Compound `CCCCn1ccnc1C(=O)c1cccc(S(=O)(=O)N2c3ccccc3CC2C)c1` (stereo not given) has an inhibition of -0.73%. `CC1(C(=O)NCc2ccc3c(c2)OCO3)CCN1C(=O)Cc1cccs1` (stereo not given) gave an inhibition of 0.09%. `O=C(OC12CCCN(C1)/C(=C/c1cccnc1)C2)C1CCCC1` (stereo not given) showed an inhibition of 0.1%. `CCCCCCN1CCS(=O)(=O)N(Cc2ccc(C(F)(F)F)cc2)C(C(=O)OC)C1` (stereo not given) showed an inhibition of 0.07%. `O=C(CN1CCC(NC(=O)NCc2ccccc2)CC1)Nc1ccc2c(c1)OCCO2` gave an inhibition of 2.96%. `O=C(CSc1nc2ccccc2nc1N1CCCCC1)N1CCN(S(=O)(=O)c2cccc([N+](=O)[O-])c2)CC1` was tested, and the inhibition was 0.86%. With `COc1ccc(Cc2nnc(SCC(=O)N(c3ccccc3)C(C)C)n(N)c2=O)cc1` the inhibition was -6.66%. In the case of `CCOc1ccc(C(=O)CCC(=O)NC2=NCCS2)cc1`, the inhibition is reported as 0.3%. Work on `COc1cccc(CSc2nnc(-c3cccnc3)n2Cc2ccccc2)c1` yielded an inhibition of 4.89%. `CC(=O)c1ccc(Cc2ncc(C(F)(F)F)cc2Cl)s1` showed an inhibition of 1.39%. Work on `COc1ccc(C(=O)CSc2nnc(-c3cnccn3)n2-c2ccc(C)cc2)cc1` yielded an inhibition of -1.24%. `CCc1c(-c2ccccc2OC)ncn1CCc1ccccc1OC` gave an inhibition of -6.39%.

Reference: PubChem BioAssay AID652257 (The Scripps Research Institute Molecular Screening Center, 2013)
